# In PubChem BioAssay:
# Calls of active or inactive are those of the source.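 The calls were made as follows, unless noted: active = fluorescence slope after compound addition differing from the mean of all screened samples at 99.7% confidence, in either direction; inactive = the rest.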
# How the values were obtained:
# [1] = inhibitors of TNFa-induced NFkB p65 translocation, primary screen, imaging, HUVEC, MLSMR starter and 10KST1 sets (AID 438;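 active = inhibition above 20% together with a positive visual image hit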;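 also: compound added about 3h40 before a 20 min TNFalpha stimulation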;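 as to inhibition: signal is the nuclear over cytoplasmic p65 intensity ratio per well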); details: HUVEC TNFa-induced p65 nuclear translocation; cell count: measured here: nuclei count (cytotoxicity indicator), at 2.08 µM; inhibition: at 2 µM, stronger effect = higher value, 0% TNFa-plus-vehicle, 100% no-TNFa wells
# [2] = reduction of polyQ htt aggregates in cells – imaging, exon1htt(103Q)mCFP cells, high-content imaging, primary screen (AID 483;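 active = visual image review flags a hit and inhibition of aggregation exceeds 20%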;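 also: compound exposure lasted 3 days before fixation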;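 as to nuclei count: percent of the per-plate median nuclei count of sample wells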); details: exon1htt(103Q)mCFP cell line, aggregate imaging, at 2 µM; inhibition of aggregation: stronger effect = higher value; nuclei count: measured here: cell count, toxicity
# [3] = endothelial E-selectin expression blockers – imaging, HUVEC, immunofluorescence, MLSMR starter and 10KST1 sets, primary screen (AID 487;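 active = visually confirmed hit in the image check and inhibition above 20%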;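 as to inhibition: signal is fraction of cell area covered by stained E-selectin grains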;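 as to nuclei count: 100% = median nuclei count of all wells on the same plate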); details: HUVEC TNFalpha-induced E-selectin immunofluorescence imaging, at 2 µM; inhibition: stronger effect = higher value; nuclei count: measured here: cell number, toxicity
# [4] = Primary imaging screen for DUSP6 inhibitors that restore phospho-Erk in transfected HeLa cells, chemical complementation (AID 609;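 active = compounds giving at least 50% inhibition in the cell-based MKP-3 phosphatase rescue imaging test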;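 as to inhibition: phospho-Erk level distribution per well compared with pooled transfected vehicle control wells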); details: HeLa MKP-3 transfected, phospho-Erk imaging KS statistic, at 10 µM, cells stimulated with TPA for 15 min
# [5] = molecular target: Dual specificity protein phosphatase 6 (Homo sapiens) (UniProt Q16828); assay: as above; details: HeLa MKP-3 transfected, phospho-Erk imaging KS statistic; at 10 µM; stronger effect = higher value; cells stimulated with TPA for 15 min
# Chain of Dual specificity protein phosphatase 6 (Homo sapiens) (Q16828 whole entry, looked up): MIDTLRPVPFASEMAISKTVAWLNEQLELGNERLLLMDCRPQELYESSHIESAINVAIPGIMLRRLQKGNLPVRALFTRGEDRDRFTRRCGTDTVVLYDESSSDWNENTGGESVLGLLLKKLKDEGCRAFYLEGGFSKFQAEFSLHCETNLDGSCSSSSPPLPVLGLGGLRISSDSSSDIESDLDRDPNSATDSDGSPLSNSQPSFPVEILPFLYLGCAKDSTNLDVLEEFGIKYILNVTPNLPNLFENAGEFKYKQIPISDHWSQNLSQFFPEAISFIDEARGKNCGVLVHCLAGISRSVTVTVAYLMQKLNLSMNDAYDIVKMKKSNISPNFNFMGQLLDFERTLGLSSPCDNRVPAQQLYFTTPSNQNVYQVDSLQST
# [6] = molecular target: Voltage-gated potassium channel subunit beta-2 (Rattus norvegicus) (UniProt P62483); assay: inhibitors of rat Kvbeta2 reductase activity – biochemical, NADPH fluorescence, primary screen (AID 622;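 active = fluorescence slope higher than the sample average by over 3 SD, cut at about -0.22 in these data, passing the limit was not always enough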;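 also: slope of raw intensity against log time taken from 70 to 1610 s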); details: recombinant KvBeta, 4-cyanobenzaldehyde reduction, at 10 µM, stronger effect = higher value
# Chain of Voltage-gated potassium channel subunit beta-2 (Rattus norvegicus) (P62483 whole entry, looked up): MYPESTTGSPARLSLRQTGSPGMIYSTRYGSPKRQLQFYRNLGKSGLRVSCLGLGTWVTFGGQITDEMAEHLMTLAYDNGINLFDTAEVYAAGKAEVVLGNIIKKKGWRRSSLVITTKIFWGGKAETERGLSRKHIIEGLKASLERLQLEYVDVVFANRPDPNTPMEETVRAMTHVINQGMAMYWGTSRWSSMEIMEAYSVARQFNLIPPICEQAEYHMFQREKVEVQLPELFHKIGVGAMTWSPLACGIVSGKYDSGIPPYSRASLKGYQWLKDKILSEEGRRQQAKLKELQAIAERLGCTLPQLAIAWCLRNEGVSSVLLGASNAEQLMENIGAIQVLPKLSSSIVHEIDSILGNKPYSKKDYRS
# [7] = molecular target: Voltage-gated potassium channel subunit beta-2 (Rattus norvegicus) (UniProt P62483); assay: enhancers of rat Kvbeta2 NADPH turnover – biochemical, NADPH fluorescence, primary screen (AID 623;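 active = NADPH fluorescence slope more negative than the mean of all samples by about 3 SD, 99.7% confidence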;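 also: fluorescence intensity change per second fitted from 20 to 320 s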); details: Recombinant KvBeta, NADPH fluorescence decrease slope, 10 min; at 10 µM; stronger effect = lower value
# [8] = molecular target: Alpha-2C adrenergic receptor (Homo sapiens) (UniProt P18825); assay: compounds altering alpha2C-coupled GIRK flux – cell-based, HEK293 alpha2C/GIRK1/2, thallium flux, primary screen (AID 624); details: thallium flux BTC fluorescence, at 10 µM, actives lie on both sides;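 also: slope of fluorescence ratio to pre-addition baseline per second over 15 to 24 s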
# Chain of Alpha-2C adrenergic receptor (Homo sapiens) (P18825 whole entry, looked up): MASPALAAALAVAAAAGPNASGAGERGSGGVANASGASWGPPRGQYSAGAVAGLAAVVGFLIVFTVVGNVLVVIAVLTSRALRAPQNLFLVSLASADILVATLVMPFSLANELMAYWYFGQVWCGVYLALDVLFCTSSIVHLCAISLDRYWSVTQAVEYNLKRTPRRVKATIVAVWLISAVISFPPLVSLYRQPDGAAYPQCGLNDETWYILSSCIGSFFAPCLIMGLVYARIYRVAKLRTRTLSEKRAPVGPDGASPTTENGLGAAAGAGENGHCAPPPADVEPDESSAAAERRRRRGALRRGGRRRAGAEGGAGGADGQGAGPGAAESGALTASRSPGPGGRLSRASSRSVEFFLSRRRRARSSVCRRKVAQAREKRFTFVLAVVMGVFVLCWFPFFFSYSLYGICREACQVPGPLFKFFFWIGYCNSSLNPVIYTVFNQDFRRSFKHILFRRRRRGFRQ
# [9] = inhibitors of larval lipid processing in zebrafish, primary screen, whole organism, PED6 fluorescence, gall bladder and intestine (AID 686;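 active = a full or partial loss of lipid-probe fluorescence in the fish gall bladder, intestine or both, judged by eye; inactive = no fluorescence loss, or compound toxic to the fish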;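 also: larvae 5 to 7 days old with five fish per well; signal comes from phospholipase A2 cleavage of quenched PED6 carried via bile; overnight exposure to compound and PED6 before scoring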); details: Zebrafish larvae PED6 lipid processing, fluorescence scoring; screened at 20 µM (by protocol)
# [10] = loss of swimming-algae plug formation – whole organism, Chlamydomonas reinhardtii, WT vs cilia-less mutant, absorbance, 96-well, primary screen (AID 463189;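 active = inhibition at or above 50% relative to wild type and mutant plate controls; inactive = inhibition below 50%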;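 also: 0% = wild type cc124 cells in DMSO and 100% = ciliumless bld1 mutant cells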); details: Chlamydomonas reinhardtii gravitaxis, OD600 absorbance, 2 days; at 10 µM; stronger effect = higher value
# [11] = blockers of RIG-like receptor reporter activation – cell-based, Sendai virus stimulus, luciferase, 10K MLSCN set, TLR/RLR signaling modifier project, primary screen (AID 602276;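 active = inhibition at or above 50% at 10 µM; inactive = inhibition below 50%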;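 also: firefly luciferase from ISG56 promoter only with Renilla not read in this screen; 0% = Sendai virus plus DMSO and 100% = medium plus DMSO without virus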); details: HEK293 RL24 IRF3 luciferase reporter, at 10 µM, stronger effect = higher value
# [12] = TLR3 IRF3 reporter activation blockers – cell-based, poly I:C stimulus, luciferase, 10K MLSCN set, primary screen (AID 602277;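 active = inhibition of the reporter signal at or above 50%; inactive = inhibition below 50%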); details: HEK293-TLR3 RL24 IRF3 luciferase reporter, at 10 µM, stronger effect = higher value
# [13] = measured here: cell density z-score
# [14] = measured here: nuclear c-Myc green intensity z-score
# [15] = measured here: nuclear pErk red intensity z-score, stronger effect = higher value
SMILES,cell count [1],inhibition [1],inhibition of aggregation [2],nuclei count [2],inhibition [3],nuclei count [3],"z-score [4, 13]","z-score [4, 14]","z-score [4, 15]",inhibition [5],fluorescence slope [6],NADPH fluorescence slope [7],slope [8],outcome [9],inhibition [10],inhibition [11],inhibition [12]
CC(=O)N=c1sc(S(N)(=O)=O)nn1C,541,-11.9% (inactive),7.8% (inactive),88.8%,-94% (inactive),104%,0.515,1.15,1.01,9.37% (inactive),-0.454 (inactive),-6.4e-05 (inactive),0.00535 (inactive),inactive,13.4% (inactive),4.97% (inactive),15.9% (inactive)
NS(=O)(=O)c1cc2c(cc1Cl)NC(C1C[C@H]3C=C[C@@H]1C3)NS2(=O)=O (stereo not given in full),536,-8.9% (inactive),-11.7% (inactive),102%,6.1% (inactive),120%,0.229,0.164,0.0197,-6.41% (inactive),-0.525 (inactive),-1.3e-05 (inactive),0.00377 (inactive),inactive,20.5% (inactive),-6.01% (inactive),-8.05% (inactive)
N#CC(C(=O)Nc1ccc(Cl)c(Cl)c1)=C1Nc2ccccc2N1,445,-0.2% (inactive),13.2% (inactive),98.9%,-124% (inactive),136%,0.726,1.14,0.693,-1.75% (inactive),-0.351 (inactive),-8.3e-07 (inactive),0.00591 (inactive),inactive,-6.51% (inactive),12.6% (inactive),15.9% (inactive)
CCC(=O)c1ccc(O)cc1,663,0.5% (inactive),-14% (inactive),101%,-19.7% (inactive),118%,-0.298,-0.183,0.759,19% (inactive),-0.496 (inactive),8.5e-06 (inactive),0.00491 (inactive),inactive,-6.67% (inactive),13.6% (inactive),5.36% (inactive)
COC(=O)c1cccc(Nc2cc(C)nc(-c3ccccc3O)n2)c1,614,-12.4% (inactive),-1% (inactive),92.7%,-86.5% (inactive),118%,-0.273,0.157,-0.334,9.91% (inactive),-0.279 (inactive),-1.2e-05 (inactive),0.00663 (inactive),inactive,5.5% (inactive),-10.3% (inactive),-37.2% (inactive)
